We go through 12 compounds from PubChem BioAssay (Tox21).

Values without a mark were called inactive. Results filed as inconclusive are left out. Activity calls are given as the source filed them. Unless noted, calls come from the whole dose curve; as a rule, active = well fitted curve in the direction sought with a large enough effect in the repeat runs; inconclusive = weak or mixed curves; inactive = no such curve, though single readings can be large; an effect the other way counts as inactive or inconclusive.

The target of experiment [1] is Thyrotropin-releasing hormone receptor (Homo sapiens) (UniProt P34981). Put plainly: qHTS assay to identify small molecule agonists of the thyrotropin-releasing hormone receptor (TRHR) signaling pathway (AID 1346891; calls by dose curve;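 note: HEK293 cells expressing TRHR with calcium dye readout; series mostly up to about 58 µM; % is set by controls: 0 for no effect and ±100 for the full control effect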). Summed up: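 HEK293/TRHR cells, 1500 per well, 18 h 37 °C; Ca dye 2 h 37 °C; pin-tool compound addition (agonist mode); kinetic fluorescence 3 min, 1 s reads; 15 concentrations, triplicate.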

Experiment [2] can be described thus: Human pregnane X receptor (PXR) small molecule agonists, qHTS cell viability counter screen (AID 1346977). For activity change, negative = cytotoxicity: % is set by controls: 0 for no effect and ±100 for the full control effect. Note: nearly all actives have a fitted effect of over 50% in size. Note: potency is the fitted concentration of half-maximal effect. Summed up: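 Fluorescence read-out (CellTiter-Fluor) of viability in PXR-Luc HepG2 cells, multiplexed with the luciferase agonist read. Compounds in DMSO added after 5hr plating; 24hr total exposure at 37C, 5% CO2.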
On the technique in general: In qHTS, concentration-response curves come from the screen itself.

The nature of experiment [3]: Caspase-3/7 induction in HepG2 cells by small molecules, qHTS assay (AID 1346978). For caspase activation: % is set by controls: 0 for no effect and ±100 for the full control effect. Note: nearly all actives have a fitted effect of over 15% in size. Note: potency is the fitted concentration of half-maximal effect. The method, boiled down:
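Wild-type HepG2 cells (2,000/well) were settled 5 h at 37 C, 5% CO2, then exposed to compounds in DMSO for 17 h. Caspase-3/7 activity was read by luminescence 30 min after adding Caspase-Glo 3/7 reagent at room temperature.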

A short description of experiment [4]: Caspase-3/7 induction in CHO-K1 cells by small molecules, qHTS cell viability counter screen (AID 1346979). Note: % is set by controls: 0 for no effect and ±100 for the full control effect; nearly all actives have a fitted effect of over 35% in size. The method, boiled down:
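CHO-K1 wt, 1,500 cells/well; 5hr pre-incubation 37C/5% CO2; compound pin transfer (DMSO); 16hr exposure; CellTiter-Fluor added, 1hr, fluorescence read.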

A short description of experiment [5]: Caspase-3/7 induction in HepG2 cells by small molecules, qHTS cell viability counter screen (AID 1346981). Note: series mostly up to about 92 µM; % is set by controls: 0 for no effect and ±100 for the full control effect; nearly all actives have a fitted effect of over 30% in size. Summed up: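 Cell viability is measured as a cytotoxicity counter screen alongside the Caspase-Glo 3/7 readout in identical wells. Wild-type HepG2 cells are treated with test compounds for 16 hr at 37 C before CellTiter-Fluor addition and a 1-hr incubation.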

Experiment [6] deals with Cytochrome P450 2C19 (Homo sapiens) (UniProt P33261). Kind of experiment: Cytochrome P450 Family 2 Subfamily C Member 19 (CYP2C19) small molecule antagonists: luciferase reporter qHTS assay (AID 1671197). Note: nearly all actives have a fitted effect of over 65% in size. Note: potency is the fitted concentration of half-maximal effect. The method, boiled down: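 First, compounds are pinned into enzyme-substrate mix and held 10 min at room temperature. Second, NADPH regeneration solution is added and plates incubate 1 h at 37C. Third, detection reagent is added and luminescence read after 20 min.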
Background: In a reporter assay the amount or activity of a reporter protein is the signal.

Experiment [7] deals with Cytochrome P450 2C9 (Homo sapiens) (UniProt P11712). Kind of experiment: Cytochrome P450 Family 2 Subfamily C Member 9 (CYP2C9) small molecule antagonists: luciferase reporter qHTS assay (AID 1671198). Note: nearly all actives have a fitted effect of over 50% in size. Note: potency is the fitted concentration of half-maximal effect. Summed up:
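CYP2C9 activity was measured with a P450-Glo proluciferin substrate. Enzyme–substrate mix was held with compound for 10 min at room temperature, then NADPH regeneration solution was added for 1 h at 37C. Luciferin product was read as luminescence.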

The target of experiment [8] is Cytochrome P450 1A2 (Homo sapiens) (UniProt P05177). Kind of experiment: Cytochrome P450 Family 1 Subfamily A Member 2 (CYP1A2) small molecule antagonists: luciferase reporter qHTS assay (AID 1671199). Note: nearly all actives have a fitted effect of over 50% in size. Note: potency is the fitted concentration of half-maximal effect. The method, boiled down: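 Compounds were incubated with CYP1A2 and a luminogenic proluciferin substrate for 10 min at room temperature before the reaction was started with NADPH regeneration solution. After 1 h, detection reagent was added and light output, proportional to CYP activity, was recorded.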

Experiment [9] addresses Voltage-gated inwardly rectifying potassium channel KCNH2 (Homo sapiens) (UniProt Q12809). Put plainly: Human Ether-a-go-go-Related Gene (hERG) channel small molecule antagonists: fluorescence cell-based qHTS assay (AID 1671200). Note: nearly all actives have a fitted effect of over 50% in size. Note: potency is the fitted concentration of half-maximal effect. Summed up:
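Read-out: thallium influx as a surrogate for potassium, tracked as fluorescence (480 nm ex/540 nm em) every second for 2 min after Stimulus Buffer addition in dye-loaded hERG-U2OS cells.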
For orientation: The hERG channel carries a current that helps repolarise heart muscle cells.

Experiment [10] addresses Cytochrome P450 3A4 (Homo sapiens) (UniProt P08684). Kind of experiment: Cytochrome P450 Family 3 Subfamily A Member 4 (CYP3A4) small molecule antagonists: luciferase reporter qHTS assay (AID 1671201). For activity change, negative = inhibition: series mostly up to about 120 µM; % is set by controls: 0 for no effect and ±100 for the full control effect. Note: nearly all actives have a fitted effect of over 50% in size. Note: potency is the fitted concentration of half-maximal effect. The method, boiled down: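 Luminescent readout (RLU) proportional to CYP3A4 activity, from luciferin generated off a proluciferin substrate. Enzyme–substrate mix plus compound 10 min at room temp, NADPH regeneration 1 h, detection reagent 20 min.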

Experiment [11] has as its target Nuclear receptor subfamily 1 group I member 2 (Homo sapiens) (UniProt O75469). Put plainly: Human pregnane X receptor (PXR) small molecule agonists, qHTS assay (AID 1346982). Note: nearly all actives have a fitted effect of over 35% in size. Note: potency is the fitted concentration of half-maximal effect. The method, boiled down: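 Cells: HepG2 stably carrying PXR-Luc. Medium held 5% charcoal-stripped FBS. Compounds in DMSO added after 5 hr plating, incubated 24 hr, then luminescence quantified with ONE-Glo.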

In experiment [12] the target is Cytochrome P450 2D6 (Homo sapiens) (UniProt P10635). Put plainly: Cytochrome P450 Family 2 Subfamily D Member 6 (CYP2D6) small molecule antagonists: luciferase reporter qHTS assay (AID 1671196). Note: nearly all actives have a fitted effect of over 50% in size. Note: potency is the fitted concentration of half-maximal effect. Summed up: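 Enzyme and proluciferin substrate were first combined with test chemical for 10 min at room temperature. Adding NADPH regeneration solution started a 1 h reaction, stopped with luciferin detection reagent and read by luminescence 20 min later.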

Experiment [13] can be described thus: Caspase-3/7 induction in CHO-K1 cells by small molecules, qHTS assay (AID 1346980). Note: % is set by controls: 0 for no effect and ±100 for the full control effect; nearly all actives have a fitted effect of over 15% in size. The method, boiled down:
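Wild-type cells were seeded at 1,500 per well and settled 5 hr at 37 C, 5% CO2, then exposed to DMSO-dissolved compounds for 17 hr. Caspase-Glo 3/7 reagent was added, and luminescence was read after 30min at room temperature.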

Experiment [14] deals with Nuclear receptor subfamily 1 group I member 2 (Rattus norvegicus) (UniProt Q9R1A7). Kind of experiment: Rat pregnane X receptor (rPXR) activation by small molecules, qHTS assay (AID 1346983). Note: potency is the fitted concentration of half-maximal effect; nearly all actives have a fitted effect of over 20% in size. Particulars: rPXR luciferase reporter cells, One-Glo luminescence, 24 h; max activation: active compounds read high. The method, boiled down:
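Cell-based rPXR luciferase reporter assay, 2,000 cells per well, rested 5hr at 37 C before compound addition in DMSO, then 24 hr at 37 C. One-Glo reagent was added and luminescence read after 30 min at room temperature.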

Experiment [15] deals with Nuclear receptor subfamily 1 group I member 2 (Homo sapiens) (UniProt O75469). Put plainly: Human pregnane X receptor (PXR) activation by small molecules, qHTS assay (AID 1346985). Note: nearly all actives have a fitted effect of over 40% in size. Note: potency is the fitted concentration of half-maximal effect. The method, boiled down: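 DPX-2 cells (HepG2 co-transfected with a PXR response element and a CYP3A4-promoter luciferase construct) were seeded at 2,000 per well, rested 5 hr at 37C, then exposed to DMSO-dissolved compounds for 24 hr. Activation was read as luciferase luminescence.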

Experiment [16] shares this target. Kind of experiment: CYP3A4 induction through human pregnane X receptor (PXR) by small molecules, qHTS assay (AID 1346984). Note: % is set by controls: 0 for no effect and ±100 for the full control effect; nearly all actives have a fitted effect of over 40% in size. The method, boiled down:
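Quantitative HTS in DPX-2 cells, i.e. HepG2 transfected with PXR response element and CYP3A4-promoter luciferase. Compounds in DMSO incubated 24hr at 37C; then P450-Glo CYP3A4 substrate, 3uM final, 3hr; One-Glo luminescence.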

Sequence of Cytochrome P450 3A4 (Homo sapiens) (P08684 whole entry, looked up): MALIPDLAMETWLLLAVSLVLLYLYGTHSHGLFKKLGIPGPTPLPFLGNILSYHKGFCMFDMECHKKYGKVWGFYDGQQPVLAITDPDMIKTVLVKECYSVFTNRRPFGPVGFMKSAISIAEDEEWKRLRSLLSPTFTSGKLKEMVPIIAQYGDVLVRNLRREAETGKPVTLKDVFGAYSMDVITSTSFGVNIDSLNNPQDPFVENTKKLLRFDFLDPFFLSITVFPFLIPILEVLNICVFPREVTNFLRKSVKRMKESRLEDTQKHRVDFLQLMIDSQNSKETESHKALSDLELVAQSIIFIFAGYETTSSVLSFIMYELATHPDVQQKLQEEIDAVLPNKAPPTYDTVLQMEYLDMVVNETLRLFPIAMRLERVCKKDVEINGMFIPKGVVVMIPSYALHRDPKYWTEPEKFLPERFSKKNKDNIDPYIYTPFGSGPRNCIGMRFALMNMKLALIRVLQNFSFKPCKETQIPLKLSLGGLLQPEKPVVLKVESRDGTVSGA
Sequence of Voltage-gated inwardly rectifying potassium channel KCNH2 (Homo sapiens) (Q12809 whole entry, looked up): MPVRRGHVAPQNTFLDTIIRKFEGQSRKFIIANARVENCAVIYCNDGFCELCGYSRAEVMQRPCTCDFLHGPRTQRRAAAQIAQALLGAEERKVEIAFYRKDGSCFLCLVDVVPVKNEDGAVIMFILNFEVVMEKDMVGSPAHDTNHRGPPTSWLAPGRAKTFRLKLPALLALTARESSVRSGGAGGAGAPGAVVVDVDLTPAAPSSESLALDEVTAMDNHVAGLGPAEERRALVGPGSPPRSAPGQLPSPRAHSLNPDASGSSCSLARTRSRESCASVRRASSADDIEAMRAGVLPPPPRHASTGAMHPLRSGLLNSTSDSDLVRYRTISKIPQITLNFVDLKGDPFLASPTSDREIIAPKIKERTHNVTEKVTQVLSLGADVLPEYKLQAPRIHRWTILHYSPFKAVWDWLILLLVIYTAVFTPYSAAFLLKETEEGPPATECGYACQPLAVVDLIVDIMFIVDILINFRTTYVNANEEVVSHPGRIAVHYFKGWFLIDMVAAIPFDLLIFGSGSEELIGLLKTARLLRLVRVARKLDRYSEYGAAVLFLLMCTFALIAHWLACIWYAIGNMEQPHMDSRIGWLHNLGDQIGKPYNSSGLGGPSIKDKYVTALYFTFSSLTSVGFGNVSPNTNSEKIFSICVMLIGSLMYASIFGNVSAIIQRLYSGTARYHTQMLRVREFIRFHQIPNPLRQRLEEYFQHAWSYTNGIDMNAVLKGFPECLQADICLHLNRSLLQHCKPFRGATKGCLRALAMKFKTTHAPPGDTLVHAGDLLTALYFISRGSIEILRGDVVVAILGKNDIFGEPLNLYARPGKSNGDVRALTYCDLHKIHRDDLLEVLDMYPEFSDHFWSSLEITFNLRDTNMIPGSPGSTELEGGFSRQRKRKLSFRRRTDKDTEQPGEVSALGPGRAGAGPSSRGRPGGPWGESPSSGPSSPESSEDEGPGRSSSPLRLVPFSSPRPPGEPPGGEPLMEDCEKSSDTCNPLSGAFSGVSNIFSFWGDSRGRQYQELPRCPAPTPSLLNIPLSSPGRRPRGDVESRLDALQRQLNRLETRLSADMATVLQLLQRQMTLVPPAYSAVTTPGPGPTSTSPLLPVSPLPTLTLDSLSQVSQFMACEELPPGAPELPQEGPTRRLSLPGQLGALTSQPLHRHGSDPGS
Sequence of Cytochrome P450 1A2 (Homo sapiens) (P05177 whole entry, looked up): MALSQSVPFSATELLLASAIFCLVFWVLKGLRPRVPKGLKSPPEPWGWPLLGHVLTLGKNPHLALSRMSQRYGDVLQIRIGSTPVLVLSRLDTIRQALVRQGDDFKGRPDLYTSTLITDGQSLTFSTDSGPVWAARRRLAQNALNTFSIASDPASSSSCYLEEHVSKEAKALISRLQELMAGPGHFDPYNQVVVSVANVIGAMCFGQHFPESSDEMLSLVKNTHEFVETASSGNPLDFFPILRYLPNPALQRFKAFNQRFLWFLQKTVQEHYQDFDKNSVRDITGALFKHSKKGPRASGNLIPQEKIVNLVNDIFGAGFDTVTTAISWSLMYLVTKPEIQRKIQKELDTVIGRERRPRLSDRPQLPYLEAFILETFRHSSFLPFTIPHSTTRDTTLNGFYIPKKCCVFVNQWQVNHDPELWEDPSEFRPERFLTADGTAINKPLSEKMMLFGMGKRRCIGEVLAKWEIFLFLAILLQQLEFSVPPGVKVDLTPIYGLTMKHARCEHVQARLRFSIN
Sequence of Cytochrome P450 2C19 (Homo sapiens) (P33261 whole entry, looked up): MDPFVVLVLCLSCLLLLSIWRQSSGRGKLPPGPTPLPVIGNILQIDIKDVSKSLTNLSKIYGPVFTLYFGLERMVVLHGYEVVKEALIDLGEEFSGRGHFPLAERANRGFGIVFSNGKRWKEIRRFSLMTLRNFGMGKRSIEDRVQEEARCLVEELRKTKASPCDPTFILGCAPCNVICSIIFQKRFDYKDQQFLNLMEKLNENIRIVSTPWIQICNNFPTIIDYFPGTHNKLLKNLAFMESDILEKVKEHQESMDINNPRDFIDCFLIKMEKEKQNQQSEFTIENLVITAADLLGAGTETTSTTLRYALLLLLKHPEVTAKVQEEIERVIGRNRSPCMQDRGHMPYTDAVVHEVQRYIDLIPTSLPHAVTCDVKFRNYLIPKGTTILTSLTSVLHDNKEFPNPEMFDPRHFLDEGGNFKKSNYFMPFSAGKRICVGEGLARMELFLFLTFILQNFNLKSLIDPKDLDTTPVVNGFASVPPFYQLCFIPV
Sequence of Cytochrome P450 2C9 (Homo sapiens) (P11712 whole entry, looked up): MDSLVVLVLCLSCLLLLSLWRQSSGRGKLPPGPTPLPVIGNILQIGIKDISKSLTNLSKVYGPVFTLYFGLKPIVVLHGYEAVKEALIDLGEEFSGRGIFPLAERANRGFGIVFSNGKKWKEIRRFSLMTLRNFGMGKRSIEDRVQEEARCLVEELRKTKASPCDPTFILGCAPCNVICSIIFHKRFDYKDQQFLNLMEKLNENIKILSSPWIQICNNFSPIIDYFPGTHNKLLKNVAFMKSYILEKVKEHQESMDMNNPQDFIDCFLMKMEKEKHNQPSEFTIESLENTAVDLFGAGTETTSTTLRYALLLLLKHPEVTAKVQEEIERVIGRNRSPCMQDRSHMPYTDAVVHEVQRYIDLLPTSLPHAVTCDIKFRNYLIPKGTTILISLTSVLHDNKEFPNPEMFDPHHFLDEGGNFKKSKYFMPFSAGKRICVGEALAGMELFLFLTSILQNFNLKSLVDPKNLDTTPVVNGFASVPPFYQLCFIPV
Sequence of Thyrotropin-releasing hormone receptor (Homo sapiens) (P34981 whole entry, looked up): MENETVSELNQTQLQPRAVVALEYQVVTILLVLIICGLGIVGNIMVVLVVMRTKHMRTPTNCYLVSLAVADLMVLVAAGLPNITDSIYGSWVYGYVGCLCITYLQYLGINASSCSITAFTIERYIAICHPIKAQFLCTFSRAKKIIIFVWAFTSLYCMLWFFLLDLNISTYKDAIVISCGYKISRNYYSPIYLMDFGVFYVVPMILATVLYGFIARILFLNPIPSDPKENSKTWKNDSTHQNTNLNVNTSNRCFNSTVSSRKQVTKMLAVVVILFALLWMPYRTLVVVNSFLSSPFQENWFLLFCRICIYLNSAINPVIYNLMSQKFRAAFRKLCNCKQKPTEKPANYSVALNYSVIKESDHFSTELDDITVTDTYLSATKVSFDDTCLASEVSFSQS
Sequence of Cytochrome P450 2D6 (Homo sapiens) (P10635 whole entry, looked up): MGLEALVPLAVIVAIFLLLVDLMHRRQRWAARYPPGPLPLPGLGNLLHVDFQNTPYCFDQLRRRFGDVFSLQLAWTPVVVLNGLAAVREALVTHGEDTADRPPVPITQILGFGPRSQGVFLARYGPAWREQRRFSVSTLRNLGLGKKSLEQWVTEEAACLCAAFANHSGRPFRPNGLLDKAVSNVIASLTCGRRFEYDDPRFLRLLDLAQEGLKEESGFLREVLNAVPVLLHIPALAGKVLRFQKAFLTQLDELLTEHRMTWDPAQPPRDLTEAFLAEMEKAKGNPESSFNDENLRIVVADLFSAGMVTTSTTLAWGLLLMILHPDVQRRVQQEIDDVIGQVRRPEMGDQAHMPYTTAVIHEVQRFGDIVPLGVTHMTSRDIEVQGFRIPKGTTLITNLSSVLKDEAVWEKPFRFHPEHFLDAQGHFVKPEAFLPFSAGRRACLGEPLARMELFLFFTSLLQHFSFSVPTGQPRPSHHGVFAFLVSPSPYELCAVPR
Sequence of Nuclear receptor subfamily 1 group I member 2 (Homo sapiens) (O75469 whole entry, looked up): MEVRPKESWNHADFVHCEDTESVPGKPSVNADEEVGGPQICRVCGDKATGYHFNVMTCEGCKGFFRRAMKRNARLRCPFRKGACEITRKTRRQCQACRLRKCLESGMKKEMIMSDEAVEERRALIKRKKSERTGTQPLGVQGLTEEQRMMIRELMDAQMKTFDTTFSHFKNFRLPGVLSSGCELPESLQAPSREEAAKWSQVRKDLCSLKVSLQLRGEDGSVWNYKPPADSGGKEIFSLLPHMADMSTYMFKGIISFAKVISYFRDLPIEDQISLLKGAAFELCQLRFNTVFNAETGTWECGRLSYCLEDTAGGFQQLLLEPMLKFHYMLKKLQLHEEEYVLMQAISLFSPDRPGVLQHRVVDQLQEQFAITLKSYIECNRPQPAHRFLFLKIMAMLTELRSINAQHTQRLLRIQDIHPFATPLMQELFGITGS
Sequence of Nuclear receptor subfamily 1 group I member 2 (Rattus norvegicus) (Q9R1A7 whole entry, looked up): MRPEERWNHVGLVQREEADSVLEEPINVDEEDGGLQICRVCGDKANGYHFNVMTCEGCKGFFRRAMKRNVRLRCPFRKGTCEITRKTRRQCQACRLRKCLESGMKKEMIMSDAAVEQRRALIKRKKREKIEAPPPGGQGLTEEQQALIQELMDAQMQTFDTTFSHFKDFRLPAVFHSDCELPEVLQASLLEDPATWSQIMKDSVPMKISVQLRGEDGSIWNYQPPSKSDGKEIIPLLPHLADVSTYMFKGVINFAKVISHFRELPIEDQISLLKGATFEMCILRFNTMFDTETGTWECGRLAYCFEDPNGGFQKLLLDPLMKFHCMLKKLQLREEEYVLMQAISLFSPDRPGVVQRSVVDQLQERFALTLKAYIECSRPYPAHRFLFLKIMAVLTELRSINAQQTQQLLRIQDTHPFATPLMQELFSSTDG

`CCOC(=O)C(C)Oc1ccc(Oc2nc3ccc(Cl)cc3o2)cc1` (configuration not stated): the Potency result in experiment [1], in experiment [2], in experiment [3], in experiment [4], in [5] and in experiment [10] was “inactive” throughout. The Potency in [6] is 31.7 µM (active); in experiment [7], 39.9 µM (active); in [8] it was 31.7 µM (active); in [9], 34.7 µM (active).

Consider `CCCCCCCCSCCO`, for which the Potency entry in [1], in experiment [2], in experiment [3], in [4], in [5] and in [11] was “inactive” in each case. Also, the Potency entry in experiment [12], in experiment [9] and in [10] was “inactive” in each case. For the same compound, the values for the Potency in experiment [7] and in [8] were 44.8 µM (active) and 39.9 µM (active), respectively.

For `CC(C)CCCCCOC(=O)CCCCC(=O)OCCCCCC(C)C`, the Potency entry in [1], in experiment [2], in experiment [3], in experiment [4], in experiment [12] and in experiment [8] was “inactive” throughout. In addition, the Potency entry in experiment [9] is “inactive”. Moreover, the Potency in experiment [7] was 63.3 µM (active); in experiment [10] it was 35.6 µM (active).

Turning to `CC(C)(C)C(=O)C(Oc1ccc(Cl)cc1)n1ccnc1` (configuration not stated), the Potency result in experiment [1], in [2], in experiment [3], in [5] and in experiment [9] was “inactive” each time. The outcome in experiment [13] was inactive. In addition, the Potency is 23.7 µM (active) in experiment [11]; 12.6 µM (active) in [14]; 15.8 µM (active) in experiment [15]; 1.38 µM (active) in experiment [6]; 2.75 µM (active) in experiment [7]; 17.4 µM (active) in experiment [8].

Take `CCCOC(=O)c1ccc(C(=O)OCCC)nc1`: the Potency result in experiment [1], in experiment [2], in [3], in experiment [4], in [5] and in [11] was “inactive” in each case. Further, the Potency entry in experiment [12], in experiment [9] and in experiment [10] was “inactive” each time. Further, the Potency is 4.48 µM (active) in [6], 7.1 µM (active) in experiment [7] and 11.2 µM (active) in [8].

As for `CC(=O)[C@H]1CC[C@H]2[C@@H]3C[C@H](C)C4=CC(=O)CC[C@]4(C)[C@H]3[C@@H](O)C[C@]12C`, the Potency entry in experiment [1], in [2], in [3], in experiment [5], in [16] and in experiment [15] was “inactive” in each case. The Potency entry in experiment [12], in experiment [8] and in [9] was “inactive” each time. In addition, in experiment [13], the compound was called inactive. The Potency in experiment [11] was 13.3 µM (active); in experiment [14], 2.51 µM (active); in experiment [7], 1.23 µM (active).

As to `CCCC(=O)O[C@]1(C(=O)COC(=O)CC)CC[C@H]2[C@@H]3CCC4=CC(=O)CC[C@]4(C)[C@H]3[C@@H](O)C[C@@]21C`, the figures for the activation in experiment [1] and in [11] were -0.132% [at 11.8 µM] and -1.9% [at 19 µM], respectively. The values for the activity change, negative = cytotoxicity in [2], in experiment [4] and in experiment [5] were 12.4% [at 19 µM], 11.7% [at 19 µM] and 3.19% [at 19 µM], respectively. Moreover, in experiment [3], the caspase activation was -2.33% [at 19 µM]. For the same compound, the activity change, negative = inhibition in experiment [12] was -0.0142% [at 23.6 µM]; in experiment [6], -11.3% [at 23.6 µM]; in experiment [7] it was 11.6% [at 23.6 µM]; in experiment [9], 4.88% [at 15.8 µM]. In addition, in experiment [8], the Potency entry is “inactive”.

Turning to `O=C(O)c1ccccc1NCCc1ccccc1`, the Potency entry in [1], in experiment [2], in experiment [3], in [4], in [5] and in experiment [9] was “inactive” each time. In experiment [10], the Potency entry was “inactive”. Besides, the figures for the Potency in experiment [11] and in [7] were 23.7 µM (active) and 13.8 µM (active), respectively.

Turning to `Cc1ccc(/C=N/n2c(-c3ccccc3)csc2=S)cc1`, the Potency entry in experiment [1], in [2], in [3], in [5], in experiment [12] and in experiment [9] was “inactive” each time. For the same compound, the compound was classed as inactive in experiment [13]. The Potency in experiment [11] is 23.7 µM (active); in experiment [6] it was 8.71 µM (active); in experiment [7], 6.92 µM (active); in [8] it was 7.76 µM (active).

For `O=C(CCCN1CCN(c2ccc(F)cc2)CC1)NC1c2ccccc2CSc2ccccc21` (configuration not stated), the Potency result in [1], in experiment [3], in experiment [4], in experiment [5], in experiment [11] and in [8] was “inactive” in each case. Moreover, the Potency in experiment [2] was 21.1 µM (active); in experiment [12], 9.77 µM (active); in experiment [6] it was 4.36 µM (active); in [7], 6.92 µM (active); in experiment [9] it was 1.9 µM (active).

As for `CC1(C)C(=O)N(Br)C(=O)N1Cl`, the Potency result in experiment [1], in experiment [2], in experiment [3], in experiment [4], in [5] and in experiment [11] was “inactive” each time. Also, the Potency result in experiment [12] and in [9] was “inactive” throughout. The Potency was 71 µM (active) in experiment [6] and 63.3 µM (active) in [7].

As for `O=C(N[C@@H](c1ccccc1)[C@@H]1CCCCN1)c1cccc(C(F)(F)F)c1Cl`, the Potency entry in experiment [1] and in experiment [8] was “inactive” each time. In addition, the Potency in experiment [2] was 54.5 µM (active); in experiment [3], 54.5 µM (active); in [12], 1.26 µM (active); in experiment [7], 63.3 µM (active); in [10], 1.59 µM (active). For the same compound, the compound was called inactive in experiment [13].
